Reference: PubChem BioAssay AID1508622 (National Center for Advancing Translational Sciences (NCATS), 2021)
A number with no mark means an inactive call. Activity calls are given as the source filed them. The call rests on the fitted dose curve; in most records, active means well fitted activation curve with a large enough effect; inconclusive means small, poorly fitted or top-dose-only effect; inactive means no such curve, though single readings can be large or run the other way.

assay: Confirmatory qHTS for Identification of Small Molecule Activators of Huntingtin-Antisense Promoter Activity; conditions: HEK293 HTT-AS promoter firefly luciferase reporter, 24 h; series mostly up to 57.5 µM; activity change, positive = activation: at the top concentration
Summary of the method: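 Activity normalized between vehicle control (0%) and zero RLU (-100%) from firefly luminescence (Dual-Glo). Compounds, up to 57.5 uM final, incubated 24 h at 37C on HEK293 reporter cells plated 24 h earlier.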
Potency means the concentration at half of the fitted maximal effect.

Row | SMILES | activity change, positive = activation [%] | Potency
1 | COCCNc1nc(NCc2cccc(Cl)c2)c2cnn(C)c2n1 | -37.8 | 
2 | CCOC(=O)c1cc(-c2ccccc2)n(CCCC(=O)Nc2ccc(CC)cc2)c1C | -45.8 | 
3 | Cc1cccc(NS(=O)(=O)c2ccc3c(c2)CCN3C(=O)C2CCC2)c1 | -85.2 | 
4 | Cc1ccc(CNC(=O)Nc2cc(C(=O)NCc3ccc(C(C)C)cc3)ccc2N2CCCC2)cc1 | -94.6 | 
5 | CCCc1cc(N2CCN(c3ccc(OC)cc3)CC2)n2cnnc2n1 | -93.9 | 
6 | Cc1ccccc1OCC(=O)Nc1ccccc1C(=O)OCc1cc(=O)n2c(C)csc2n1 | 29.6 | 
7 | COc1ccc(NC(=O)CSc2nc(-c3cccs3)cc(C(F)(F)F)n2)cc1OC | -94.1 | 
8 | CCCCN(C)S(=O)(=O)c1cc(-c2cc(C)no2)ccc1C | -87.7 | 
9 | Cc1ccc2c(c1)N(C(=O)c1ccc(F)cc1)C(C)(C)CC2(C)c1ccccc1 (stereo not drawn) | -66.1 | 
10 | O=C(Cn1c(=O)oc2cc(S(=O)(=O)N3CCCCC3)ccc21)NCc1ccc(F)cc1 | -27.8 | 
11 | CCCCCN1C(C(=O)c2ccccc2)=C(OC(=O)CC)c2ccccc2S1(=O)=O | -42.2 | 
12 | COc1cccc(-c2nc(CS(=O)CC(=O)N3CCN(c4cccc(C(F)(F)F)c4)CC3)c(C)o2)c1 (stereo not drawn) | -59.5 | 
13 | O=C(NCC(c1ccc2c(c1)OCO2)N1CCN(c2ccc(F)cc2)CC1)c1cccc([N+](=O)[O-])c1 (stereo not drawn) | -46.7 | 
14 | O=C(Nc1ccc2c(c1)CCCN2C(=O)c1cccs1)c1cccc(C(F)(F)F)c1 | -28.8 | 
15 | COc1ccc(-n2c(-c3ccco3)nc3c(cnn3-c3ccc(Cl)cc3)c2=O)cc1 | -50 | 
16 | NC(=O)Nc1cc(-c2ccc(CN3CCOCC3)cc2)sc1C(N)=O |  | 23.9 µM (active)
17 | Cc1ccc(CNC(=O)c2c(Nc3c(C)cccc3C)sc(C(=O)c3ccccc3)c2N)cc1 | -71 | 
18 | CCOc1ccc(/C=C/c2nc(C#N)c(NCc3ccccc3)o2)cc1 | -14.7 | 
19 | CCN(c1ncnc2c1cnn2-c1cc(Cl)ccc1C)C1CCCCC1 | -22.2 | 

Row | SMILES | activity change, positive = activation [%] | Potency
20 | CCN(CC)S(=O)(=O)c1ccc2c(c1)N(CC(=O)N1CCN(c3cccc(C(F)(F)F)c3)CC1)C(=O)CO2 | -9.43 | 
21 | N#Cc1ccccc1S(=O)(=O)N1CCC(Oc2ccc(-n3cnnn3)cc2)CC1 | -83.7 | 
22 | CCOc1ccc(CCNC(=O)CSCc2nc(-c3cccc(C)c3)oc2C)cc1OCC | -46.9 | 
23 | Cc1ccc(C(=O)Nc2ccc(S(=O)(=O)N(Cc3ccccc3)c3ccccc3)cc2)cc1 | -32.1 | 
24 | COc1ccc(NC(=O)Cn2nc(C(F)(F)F)c3c2CCCC3)cc1OC | -53.1 | 
25 | COc1ccc(Cn2c(SCc3ccc(C(=O)NC4CCCC4)cc3)nc3ccncc32)cc1 | -18.4 | 
26 | CCOc1ccccc1NS(=O)(=O)c1ccc2c(c1)CC(C)N2C(=O)C1CC1 (stereo not drawn) | -55.1 | 
27 | CCCCOc1ccc(CNC(=O)Cc2ccc(NC(=O)N3CCSc4ncccc43)cc2)cc1 | -27.6 | 
28 | COc1ccc(-c2noc(CSc3nnc(-c4ccccc4)n3-c3ccc(F)cc3)n2)c(OC)c1 | -30.8 | 
29 | CN(C)c1ccc(C(=O)Nc2sc(Nc3ccccc3)nc2C(N)=O)cc1 | -12.3 | 
30 | Cc1ccc(C)c(N2CCN(C(=O)c3nn(C)c4c3CS(=O)(=O)c3ccccc3-4)CC2)c1 | -34.9 | 
31 | CCc1ccc(CNC(=O)Cn2ccc3cc(S(=O)(=O)N4CCCCCC4)ccc32)cc1 | -33.5 | 
32 | CCOc1ccc(NS(=O)(=O)c2ccc(-c3cc(C)no3)s2)cc1 | -28.6 | 
33 | CCOC(=O)C1CCCN(S(=O)(=O)c2ccc3c(c2)CCCN3C(C)=O)C1 (stereo not drawn) | -33 | 
34 | CCCCOc1ccc(C(=O)Nc2ccc3c(c2)CCCN3S(=O)(=O)c2ccc(C)cc2)cc1 | -62.3 | 
35 | CCOC(=O)C1CCN(C(=O)Cn2c(-c3cccs3)cc3cc(Cl)ccc32)CC1 | -14 | 
36 | Cc1ccc(Cl)cc1N1CCN(C(=O)c2ccc3c(c2)N(Cc2ccc(F)cc2)CCS3)CC1 | -36.5 | 
37 | Cc1ccc(Cl)cc1-n1ncc2c(NC3CCCCC3)ncnc21 | -26 | 
38 | O=c1c(-c2ccc(O)cc2)coc2cc(O)ccc12 |  | 8.49 µM (active)
